Results as given in PubChem BioAssay AID624171 (National Center for Advancing Translational Sciences (NCATS), 2012).
Among all 410,000 compounds or so, about 1,200 (0.29%) were called active. Inconclusive results (about 2%) are left out. The call rests on the fitted dose curve; in most records, active means well fitted activation curve with a large enough effect; inconclusive means small, poorly fitted or top-dose-only effect; inactive means flat fitted curve, though single readings scatter. Only a selection was taken, and actives are over-represented in it overall.

test: qHTS of Nrf2 Activators; settings: AREc32 ARE-luciferase reporter (MCF7-derived line), luminescence, 24 h; series mostly up to 46.1 µM; activation: at the top concentration; further: nearly all actives have a fitted effect of over 65% in size; on activation: % of control where 0% means no effect
Source text: Many diseases have some form of oxidative stress injury and ties to inflammation, causing a host of problems for the patient. The antioxidant response element (ARE) plays an important role in alleviating the harmful effects of oxidative stress. The antioxidant response element (ARE) is a transcriptional regulatory element involved in the activation of genes coding for a number of antioxidant proteins and detoxifying enzymes. These enzymes work in concert to protect tissues from oxidative insults and chemical toxicities in human hepatocytes and immune cells. The protective effects of ARE activation are primarily triggered through Nrf2 (NF-E2-related factor) binding to and activating AREs. It is known that Nrf2 controls the production of over 250 antioxidant and detoxification proteins (Hu et al., 2006), thereby protecting tissues by increasing cellular antioxidant content and suppressing inflammatory signaling pathways. The transcription factor Nrf2 is a central link between oxidative chemicals, such as phenolic antioxidants and electrophilic compounds, and the activation of ARE. Nrf2 levels are constitutively low as a consequence of its interaction with Keap1, which targets its degradation (Zipper and Mulcahy, 2002). Electrophiles react with key cysteine residues in Keap1, releasing Nrf2 and allowing its translocation to the nucleus. Once within the nucleus, Nrf2 complexes with coactivators such as p300, and binds to the AREs to induce gene transcription of cytoprotective enzymes, resulting in the prevention of toxicity. Activation of Nrf2 protects tissues by increasing cellular antioxidant content and suppressing inflammatory signaling pathways. Identifying novel and potent Nrf2 activators by using the AREc32 cell line to detect ARE activation by small molecules will lead to the identification and development of probes to study protective pathways in multiple tissues. These specific probes are essential to study the ARE pathway, and eventually to determine whether this pathway does activate genes that could protect against a host of diseases, including cardiovascular diseases, obesity, diabetes, Alzheimer's, and Parkinson's disease.
This project's aim is to identify novel and potent Nrf2 activators by using the AREc32 cell line to detect ARE activation by small molecules, which will lead to the identification and development of probes to study the ARE pathway.
NIH Chemical Genomics Center [NCGC]
NIH Molecular Libraries Probe Centers Network [MLPCN]
Assay Submitter (PI): Curtis Klaassen, University of Kansas Medical Center
5 uL of 1000 cells/well of AREc32_Fluc cells are seeded into 1536-well plate in OPTI-MEM medium with 5% FBS. The plates are incubated overnight at 37 deg C with 5% CO2. Then through pin tool transfer, 23 nL of compounds are added to each well before a 24 hr incubation at 37 deg C with 5% CO2. After the addition of 2.5 uL of Steady-Glo. the plates are kept at RT for 30 min, before they are read on the ViewLux.
Potency means the concentration at half of the fitted maximal effect.

Potency, active:
O=C(Nc1cc(-c2nc3ncccc3o2)ccc1Cl)c1ccco1 6.31 µM
O=[N+]([O-])c1cccc(C=NN=Cc2ccccc2O)c1 10 µM
O=C(N/N=C/c1cccc([N+](=O)[O-])c1)c1ccncc1 12.6 µM
COc1ccc(N2C(=O)C3C(C2=O)C(C(=O)c2ccccc2)N2CCCC32)cc1 (configuration not stated) 12.6 µM
CNc1ccc(-c2nc(-c3ccco3)no2)cc1[N+](=O)[O-] 1.41 µM
c1ccc(-c2ccnc3nc(-n4cccc4)nn23)cc1 12.6 µM
COC(=O)c1sccc1NC(=O)c1csc2c1CCCC2 11.2 µM
O=[N+]([O-])c1ccc2oc(-c3cccc(O)c3)nc2c1 6.31 µM
Cc1ccc2c(N)c(C(=O)c3ccccc3)sc2n1 8.91 µM
S=c1[nH]nc(-c2cc(-c3ccsc3)n[nH]2)n1-c1ccccc1 8.91 µM
O=C(Nc1ccc2ccccc2c1[N+](=O)[O-])c1ccccc1 14.1 µM
Brc1ccccc1C1N=C(c2ccccc2)NO1 (configuration not stated) 6.31 µM
Cc1ccc(Cc2c(-c3ccco3)nc3ccc(Cl)cn23)cc1 12.6 µM
CN(C)c1ccnc2sc(C(=O)c3ccccc3)c(N)c12 10 µM
Cc1cc(NCc2ccco2)n2c(nc3ccccc32)c1C#N 5.01 µM

activation, inactive:
CCCCC1S/C(=N/N=C/c2cccs2)NC1=O (configuration not stated) 2.71% [at 9.22 µM]
Cc1cc(C)cc(NC(=O)COC(=O)c2cc(C)oc2C)c1 0.443%
COc1cccc(CNC(=O)CSc2c3c(nc4cc(Cl)ccc24)CCCC3)c1 19.1%
O/N=C(\c1ccc2c(c1)OCCO2)C1CCCCC1 -0.368%
Cc1ccc(CNC(=O)CSc2c3c(nc4cc(Cl)ccc24)CCCC3)cc1 26.8%
CCOc1ccc(CC(=O)NCCc2csc3nc(-c4ccccc4F)nn23)cc1 3.54%
CCc1ccc2oc(-c3ccc(C)c(NC(=O)/C=C/c4ccco4)c3)nc2c1 26.7%
COc1ccccc1CNC(=O)c1ccc(CS(=O)c2ccccc2Cl)o1 (configuration not stated) 0.406%
O=C(/C=C/c1cccc([N+](=O)[O-])c1)OCC(=O)N1CCOCC1 14.8%
COc1cc(CCN=Cc2ccccc2O)c([N+](=O)[O-])cc1OC 0.105%
COc1ccc2oc(=O)c(-c3cn4c(n3)sc3cc(OC)ccc34)cc2c1 0.368%
Cc1cc(C(=O)NCCc2ccc(Cl)cc2)c(C)o1 0.668%
Cc1cc(-c2ccccc2)n2nc(-c3ccccc3)cc2n1 12.8%
CCn1c2ccccc2c2nnc(N3CCN(c4cc(C)ccc4C)CC3)nc21 -0.21%
CCc1cc(C(=O)Nc2nnc(C3CC3)s2)sc1C 3.95%
CCC(CC)c1nnc(NC(=O)C2=COCCO2)s1 2.51%
Cc1ccc(-c2noc(-c3nnn(-c4cccc(C(F)(F)F)c4)c3N)n2)cc1 -0.844%
CCOC(=O)c1c(C)oc2nc(C)nc(Nc3ccc(CC)cc3)c12 0.634%
COc1ccc(-c2nnc(SCC(=O)Nc3ccc(C(C)C)cc3)nc2-c2ccc(OC)c(OC)c2)cc1OC 4.8%
CCc1cccc(NC(=O)COC(=O)C2CCN(c3ccc(C(F)(F)F)cn3)CC2)c1 -0.0951%
Cc1cc2nc(-c3ccc(NC(=O)c4cc5ccccc5o4)cc3)oc2cc1C -0.225%
COc1c(Cl)cc(Cl)cc1C(=O)Nc1cccc2cccnc12 4.52%
COc1ccc(Cl)cc1S(=O)(=O)N1CCC(c2ccncc2)CC1 3.31%
COC(=O)c1cccc(Cn2nnc3sc4c(c3c2=O)CCC(C(C)(C)C)C4)c1 (configuration not stated) 0.258%
CCc1ccc(N2C(=O)CN(S(=O)(=O)CC)CC2(C)C(=O)NC2CCCCC2)cc1 (configuration not stated) -0.616%
COc1ccc(-c2csc(-c3c(N)c(C(=O)c4ccc(OC)c(OC)c4)n4ccccc34)n2)cc1 -0.693%
COc1cc2c(cc1NC(=O)COC(=O)/C=C/c1ccccc1)oc1ccccc12 4.04%
Cc1cc(NC(C)C)n2c(nc3ccccc32)c1C#N -0.5%
Cc1cccc2c(=O)cc(CSc3ccccc3NC(=O)C(C)C)[nH]c12 4.34%
CC1CCC2(CC1)N=C(c1ccccc1)C(=O)N2CC(=O)Nc1ccc(F)c(Cl)c1 (configuration not stated) -0.343%
Cc1ccc(-c2nnc(SCC(=O)NCc3ccccc3)nc2-c2ccc(C)cc2)cc1 5.5%
N/C(=N\OS(=O)(=O)c1cccc([N+](=O)[O-])c1)c1ccncc1 -1.41%
O=C(COc1ccccc1F)OCc1cc(=O)n2nc(C3CCCCC3)sc2n1 0.67%
COc1cccc(C(=O)c2sc3nc(-c4ccccc4)cc(C(F)(F)F)c3c2N)c1 22.5%
COc1cccc(C(c2c(O)cc(C)n(Cc3ccco3)c2=O)N2CCN(c3ccccc3)CC2)c1 (configuration not stated) -0.424%
Cc1ccc(-c2ccnc3nc(Sc4ncc(C(F)(F)F)cc4Cl)nn23)cc1 3.01%
COC(=O)c1ccc2nc(-c3ccc(F)cc3)c(Cc3ccc(C)cc3)n2c1 16.6%
CCOC(=O)c1c(NC(C)=O)c2c3c(sc2n1Cc1c(C)cc(C)cc1C)CCCC3 7.04%
CCOC(=O)c1cccc(NC(=O)c2cc(CN3CCCC3)on2)c1 4.24%
Cc1ccc(-n2c3nc(=O)[nH]c(=O)c-3cc3c(Cl)cccc32)cc1 0.875%
CC(=O)c1nn(-c2ccc(OC(F)(F)F)cc2)nc1Nc1ccccc1 1.31%
Cc1ccc(NC(=O)c2oc3ccccc3c2C)c([N+](=O)[O-])c1 2.17%
Cc1cccc(OCC(=O)N(Cc2ccc(C(C)C)cc2)Cc2ccco2)c1C 1.44%
CC(C)(C)OC(=O)N1CCC(c2c(C(=O)N3CCc4ccccc4C3)cnn2-c2ccc(F)cc2)CC1 0.152%
COc1cccc(N=C2SC(C(=O)Nc3cccc(Cl)c3)CC(=O)N2C)c1 (configuration not stated) 4.5%
COc1ccc(C2NC(=O)N(C)C3=C2C(=O)N(c2ccc(C(=O)O)cc2)C3)cc1 (configuration not stated) -0.886%
CCc1ccccc1OCC(=O)Nc1nnc(C2CC2)s1 -0.969%
CC(C)(C)c1ccc(C(=O)N2CCC(c3nc(-c4ccc(S(=O)(=O)N5CCCC5)cc4)no3)CC2)cc1 -0.309%
CCc1cc2c(cc3c(=O)n(CC(=O)NCCc4ccc(OC)c(OC)c4)ncn32)s1 0.25%
O=C(NCCc1csc(-c2ccc(C(F)(F)F)cc2)n1)C(=O)Nc1ccc(F)c(Cl)c1 0.286%
COc1ccccc1-c1nnc(SCC(N)=O)o1 19.2%
CCN(CC)c1ccc(NC(=O)CN2C(=O)c3cccnc3Oc3ccc(Cl)cc32)c(C)c1 -0.609%
